Compound activity (PubChem BioAssay)
This is one part of a sample in which hits are shown more often than they occur.
Sm TGR block = inhibitors of Schistosoma mansoni thioredoxin glutathione reductase | Q962Y6 | purified TGR, DTNB reduction, TNB absorbance 405 nm | Potency, µM (doses to about 114 µM), for the others: at the top dose activity change, negative = inhibition, most hits filed as inhibitors | hit rate 3% among 360,000; note: potency is the fitted concentration of half-maximal effect; % is set by controls: 0 for no effect and ±100 for the full control effect; nearly all actives have a fitted effect of over 60% in size
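First, TGR (20 nM dispensed) and NADPH were mixed with compound. Second, a 15 min room-temperature incubation followed. Third, further NADPH and then DTNB were added to start the reaction. Finally, TNB absorbance was monitored kinetically.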
TbPYK inhibitor = T. brucei pyruvate kinase inhibition; hit rate 0.12% among 410,000; TbPYK enzyme, Kinase-Glo Plus ATP luminescence, 45 min; Potency, µM (highest dose often 76.8 µM), for the others: at the highest dose activity, negative = inhibition, actives largely listed as inhibitors; Q57TT1; note: potency is the fitted concentration of half-maximal effect; % is set by controls: 0 for no effect and ±100 for the full control effect; nearly all actives have a fitted effect of over 50% in size
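Screened from lowest to highest concentration, compounds were pinned into TbPYK/substrate mixtures, and ADP (130 uM final) was added. Plates sat at room temperature for 45 min prior to Kinase-Glo Plus detection by luminescence.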
LmPK inhibitor = LmPK (Leishmania mexicana) enzyme inhibition; Q27686; purified LmPK, Kinase-Glo ATP luminescence, 1 h; Potency, µM (titrated, usually from 57.5 µM), for the others: at the highest dose activity change, negative = inhibition, hits mostly inhibitors; hit rate 0.37% among 290,000; note: potency is the fitted concentration of half-maximal effect; % is set by controls: 0 for no effect and ±100 for the full control effect
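Screened at intermediate enzyme activity to detect both inhibitors and activators: LmPK at 0.1 nM, with a 0.5 nM enzyme column as activation reference. PEP 0.5 mM, ADP 0.1 mM; ATP detected by luminescence after 1 h.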
Shiga inhibitor = inhibitors of Shiga toxin in Vero cells | Vero cells, Shiga toxin protein synthesis inhibition reporter | inhibition, % at 38.7 µM | hit rate 9.2% among 290,000 | AID 2315; in the data active = inhibition mostly above about 28%, no sharp cut-off; inactive = mostly below about 43%; note: 0% is about no effect
Giardia FBPA inh = inhibitors of Giardia lamblia fructose-1,6-bisphosphate aldolase. A8B2U2. AID 2451. purified Giardia FBPA. hit rate 0.71% among 290,000. Potency, µM (titrated, usually from 59.6 µM), for inactives: top-dose activity, negative = inhibition, most hits filed as inhibitors; note: potency is the fitted concentration of half-maximal effect; % is set by controls: 0 for no effect and ±100 for the full control effect; nearly all actives have a fitted effect of over 55% in size
Target sequence (A8B2U2 whole entry, looked up): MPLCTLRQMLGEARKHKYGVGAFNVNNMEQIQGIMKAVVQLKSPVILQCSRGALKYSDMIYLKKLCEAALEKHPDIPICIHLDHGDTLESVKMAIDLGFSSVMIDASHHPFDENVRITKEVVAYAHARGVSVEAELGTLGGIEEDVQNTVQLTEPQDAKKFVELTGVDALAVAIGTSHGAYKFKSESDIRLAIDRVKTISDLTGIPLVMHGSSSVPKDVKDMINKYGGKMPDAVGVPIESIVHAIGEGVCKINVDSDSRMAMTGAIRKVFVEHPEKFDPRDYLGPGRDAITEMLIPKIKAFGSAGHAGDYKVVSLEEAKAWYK
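Giardia FBPA (40 nM reagent) was preincubated 10 min at RT with compound (up to 57.5 uM final), then substrate plus GAPDH/TPI/NAD/arsenate coupling system with diaphorase/resazurin was added; resorufin fluorescence (525/598 nm) was read after 20 min.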
Cycloheximide cs = counter-screen for Shiga toxin inhibitors: cycloheximide protein synthesis inhibition; cell reporter, cycloheximide protein synthesis inhibition counterscreen; max response, %; hit rate 12% among 300,000; in the data active = max response mostly above about 13%, no sharp cut-off; inactive = mostly below about 14%; note: read at 38.3 µM for the half of the compounds with a filed dose; 0% is about no effect
* marks the source's active call; other numbers are inactive results; u = inconclusive; x = not tested or not shown; + = active, no number; [ ] = remark or other dose. Unless noted, calls come from the whole dose curve; as a rule, active = well fitted curve in the direction sought with a large enough effect; inconclusive = small, poorly fitted or top-dose-only effect, or another doubt; inactive = no such curve, though single readings can be large; an effect the other way counts as inactive or inconclusive.

SMILES	Sm TGR block	TbPYK inhibitor	LmPK inhibitor	Shiga inhibitor	Giardia FBPA inh	Cycloheximide cs
Clc1ccc(CN2CCC(CNc3ncnc4onc(-c5ccc(Cl)cc5)c34)CC2)cc1	0%	0%	x	x	x	x
Cc1ccc(Cn2cc(-c3ccccc3)nn2)cc1	-21%	-3%	-2%	86*	-2%	57*
COCC(C)NC(=O)c1cc(-c2ccc(O)cc2)on1 (centres undefined)	0%	-4%	4%	57	7%	36*
Cc1c(C#N)c(NC(=O)CCl)n(Cc2ccccc2)c1C	3.2µM*	1%	3%	-5	-10%	11
COc1ccc2c(c1)c1ccccc1n2C	-3%	2%	3%	10	-9%	18
COc1ccc(Cl)cc1C(=O)O/N=C(\N)c1ccc(Cl)cc1	-10%	-10%	1%	6	-2%	8
CSc1ncccc1C(=O)OCc1c(F)cccc1Cl	8%	2%	5%	91*	4%	21*
Cc1cc(NS(=O)(=O)c2ccc(N)cc2)nc(C)n1	x	-2%	x	x	x	x
CCC1CCCCN1C(=O)CSc1nnc(N)s1 (centres undefined)	x	5%	x	x	x	x
C=C1c2cccc(O)c2C(O)=C2C(=O)[C@]3(O)C(O)=C(C(N)=O)C(=O)[C@@H](N(C)C)[C@@H]3[C@@H](O)[C@H]12	35µM*	u	1%	-2	u	-3
C/C(=N\NC(=S)NCc1ccccc1)c1ccccc1	7%	-6%	3%	+	15%	28*
O=c1c(C(c2ccc(F)cc2)c2c(O)nc3n(c2=O)CCS3)c(O)nc2n1CCS2	0.79µM*	-10%	7%	11	5%	1
CCOC(=O)c1cnc(SCC(=O)c2ccc3c(c2)OCCO3)nc1N	-1%	3%	5%	104*	0%	28*
O=Cc1cccc(OC(=O)/C=C/c2ccco2)c1	28µM*	1%	15%	80*	1%	52*
O=C(COc1ccc(Cl)cc1)OCC(=O)c1ccc[nH]1	-16%	-1%	x	x	x	x
C/C=C/c1ccc(OCCCN2C(=O)NC(C)(C)C2=O)c(OC)c1	u	0%	3%	27	1%	23*
CCOc1ccccc1NC(=O)c1c(C)cc(C)nc1SCC(=O)c1cccc(OC)c1	0%	-7%	x	x	x	x
COC(=O)N/N=C(C)\C=C\c1ccco1	45µM*	3%	-15%	-2	-9%	-2
COc1ccc(C(C)=O)cc1COC(=O)c1cc(C)nc2ccccc12	3.5µM*	-14%	7%	-4	2%	15
CCc1ccc2c(CN3CC=C(c4ccccc4)CC3)cc(=O)oc2c1	-1%	-14%	1%	-38	-10%	8
CC(=O)c1ccc(N2C(=O)NC3(CCCCC3)C2=O)cc1	25%	0%	-7%	74*	7%	14*
COc1cccc(C(NC(C)=O)c2nc(-c3cccc(C(=O)O)c3)cs2)c1 (centres undefined)	x	2%	x	x	x	x
O=C1NC(=O)N(c2ccc3c(c2)OCO3)C(=O)/C1=C\c1ccc(N2CCCCC2)o1	-22%	-17%	3%	11	0%	-2
C/C(=N/NC(=O)c1ccccc1)C1=C(O)CC(C)(C)CC1=O	-13%	2%	8%	-12	0%	-1
C[C@@H](C(=O)NCc1nc2ccccc2[nH]1)[C@@H]1C[C@@]1(C)[C@@H](NC(=O)OCc1ccccc1)c1ccccc1	x	x	x	x	4%	x
COc1ccc(OC)c(-c2cc(C(=O)N3CCc4ccccc4C3)no2)c1	-28%	-7%	2%	-11	-9%	8
Cc1[nH]c2ccc(C(=O)N3CCCC3)cc2c1C	-15%	-10%	5%	23	-3%	30*
CCCCCCc1ccc(-c2ncc(N)cn2)cc1	1%	-1%	-1%	122*	0%	60*
